# Molecular target: ScBbc1
# Experiment: SPOT peptide array binding signal intensity (averaged, normalized) (arbitrary units (background-subtracted, floor 0; scale differs between SH3 domains)); higher = stronger binding of the SH3 domain to the peptide
# How it was run: (§1)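 GST-fused SH3 domains, from four yeast species, were produced in E. coli BL21(DE3) and captured on glutathione Sepharose. Membranes of cellulose carrying synthetic 15-mer peptides, in which cysteines had been replaced by serines, were exposed to each domain at 10 μg/ml overnight at 4°C in TBS-based blocking buffer. After anti-GST antibody, an HRP anti-mouse secondary and luminol, spots were imaged and quantified using Genespotter. Binding signal is normalized and background-subtracted spot intensity, averaged over replicates, in arbitrary units that differ between domains.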
row,Binder,SPOT peptide array binding signal intensity
1,LLGRKRPVMERVVDI,5.5

# Molecular target: ScBem1-D1
# Experiment: as above
# How it was run: as §1
row,Binder,SPOT peptide array binding signal intensity
1,LLGRKRPVMERVVDI,3

# Molecular target: ScBzz1-D1
# Experiment: as above
# How it was run: as §1
row,Binder,SPOT peptide array binding signal intensity
1,LLGRKRPVMERVVDI,29.5

# Molecular target: ScBzz1-D2
# Experiment: as above
# How it was run: as §1
row,Binder,SPOT peptide array binding signal intensity
1,LLGRKRPVMERVVDI,24.5

# Molecular target: ScCyk3
# Experiment: as above
# How it was run: as §1
row,Binder,SPOT peptide array binding signal intensity
1,LLGRKRPVMERVVDI,31.5

# Molecular target: ScFus1
# Experiment: as above
# How it was run: as §1
row,Binder,SPOT peptide array binding signal intensity
1,LLGRKRPVMERVVDI,163

# Molecular target: ScHof1
# Experiment: as above
# How it was run: as §1
row,Binder,SPOT peptide array binding signal intensity
1,LLGRKRPVMERVVDI,1

# Molecular target: ScHse1
# Experiment: as above
# How it was run: as §1
row,Binder,SPOT peptide array binding signal intensity
1,LLGRKRPVMERVVDI,552

# Molecular target: ScLsb1
# Experiment: as above
# How it was run: as §1
row,Binder,SPOT peptide array binding signal intensity
1,LLGRKRPVMERVVDI,13.2

# Molecular target: ScLsb2
# Experiment: as above
# How it was run: as §1
row,Binder,SPOT peptide array binding signal intensity
1,LLGRKRPVMERVVDI,≤ 0

# Molecular target: ScLsb3
# Experiment: as above
# How it was run: as §1
row,Binder,SPOT peptide array binding signal intensity
1,LLGRKRPVMERVVDI,140

# Molecular target: ScLsb4
# Experiment: as above
# How it was run: as §1
row,Binder,SPOT peptide array binding signal intensity
1,LLGRKRPVMERVVDI,27.5

# Molecular target: ScMyo3
# Experiment: as above
# How it was run: as §1
row,Binder,SPOT peptide array binding signal intensity
1,LLGRKRPVMERVVDI,4

# Molecular target: ScMyo5
# Experiment: as above
# How it was run: as §1
row,Binder,SPOT peptide array binding signal intensity
1,LLGRKRPVMERVVDI,1.5

# Molecular target: ScNbp2
# Experiment: as above
# How it was run: as §1
row,Binder,SPOT peptide array binding signal intensity
1,LLGRKRPVMERVVDI,254

# Molecular target: ScPex13
# Experiment: as above
# How it was run: as §1
row,Binder,SPOT peptide array binding signal intensity
1,LLGRKRPVMERVVDI,53.5

# Molecular target: ScRvs167
# Experiment: as above
# How it was run: as §1
row,Binder,SPOT peptide array binding signal intensity
1,LLGRKRPVMERVVDI,7.67

# Molecular target: ScSho1
# Experiment: as above
# How it was run: as §1
row,Binder,SPOT peptide array binding signal intensity
1,LLGRKRPVMERVVDI,412

# Molecular target: ScSla1-D1-D2
# Experiment: as above
# How it was run: as §1
row,Binder,SPOT peptide array binding signal intensity
1,LLGRKRPVMERVVDI,158

# Molecular target: ScSla1-D3
# Experiment: as above
# How it was run: as §1
row,Binder,SPOT peptide array binding signal intensity
1,LLGRKRPVMERVVDI,78.5

# Molecular target: SpAbp1-D1
# Experiment: as above
# How it was run: as §1
row,Binder,SPOT peptide array binding signal intensity
1,LLGRKRPVMERVVDI,≤ 0

# Molecular target: SpBbc1
# Experiment: as above
# How it was run: as §1
row,Binder,SPOT peptide array binding signal intensity
1,LLGRKRPVMERVVDI,5.5

# Molecular target: SpBzz1-D1
# Experiment: as above
# How it was run: as §1
row,Binder,SPOT peptide array binding signal intensity
1,LLGRKRPVMERVVDI,158

# Molecular target: SpBzz1-D2
# Experiment: as above
# How it was run: as §1
row,Binder,SPOT peptide array binding signal intensity
1,LLGRKRPVMERVVDI,≤ 0

# Molecular target: SpCyk3
# Experiment: as above
# How it was run: as §1
row,Binder,SPOT peptide array binding signal intensity
1,LLGRKRPVMERVVDI,1

# Molecular target: SpHof1
# Experiment: as above
# How it was run: as §1
row,Binder,SPOT peptide array binding signal intensity
1,LLGRKRPVMERVVDI,104

# Molecular target: SpHof1-2
# Experiment: as above
# How it was run: as §1
row,Binder,SPOT peptide array binding signal intensity
1,LLGRKRPVMERVVDI,9.5

# Molecular target: SpHof1-3
# Experiment: as above
# How it was run: as §1
row,Binder,SPOT peptide array binding signal intensity
1,LLGRKRPVMERVVDI,29.5

# Molecular target: SpHse1
# Experiment: as above
# How it was run: as §1
row,Binder,SPOT peptide array binding signal intensity
1,LLGRKRPVMERVVDI,470

# Molecular target: SpLsb1
# Experiment: as above
# How it was run: as §1
row,Binder,SPOT peptide array binding signal intensity
1,LLGRKRPVMERVVDI,0.5

# Molecular target: SpLsb4
# Experiment: as above
# How it was run: as §1
row,Binder,SPOT peptide array binding signal intensity
1,LLGRKRPVMERVVDI,140

# Molecular target: SpMyo1
# Experiment: as above
# How it was run: as §1
row,Binder,SPOT peptide array binding signal intensity
1,LLGRKRPVMERVVDI,5

# Molecular target: SpNbp2
# Experiment: as above
# How it was run: as §1
row,Binder,SPOT peptide array binding signal intensity
1,LLGRKRPVMERVVDI,99.5

# Molecular target: SpPex13
# Experiment: as above
# How it was run: as §1
row,Binder,SPOT peptide array binding signal intensity
1,LLGRKRPVMERVVDI,16

# Molecular target: SpRvs167
# Experiment: as above
# How it was run: as §1
row,Binder,SPOT peptide array binding signal intensity
1,LLGRKRPVMERVVDI,14.3

# Molecular target: SpSla1-D1-D2
# Experiment: as above
# How it was run: as §1
row,Binder,SPOT peptide array binding signal intensity
1,LLGRKRPVMERVVDI,≤ 0

# Molecular target: SpSla1-D3
# Experiment: as above
# How it was run: as §1
row,Binder,SPOT peptide array binding signal intensity
1,LLGRKRPVMERVVDI,35

# Source: the supplement of paper PMC4466140
